# Bioassay records from PubChem.
# IL-2 act – qHTS of IL-2 Activators | actives 0.065% (n = 360,000) | activation, % (series mostly up to about 46 µM) | IL-2 activation reporter assay, cell-based qHTS; stimulated with anti-CD3/CD4/CD28 beads; in transgenic mouse T cells | AID 652025, 2013; in the data active = activation above about 50%; inconclusive = mostly about 30% to 49%; note: 0% is about no effect
#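 Using fluorescent plate cytometry, EGFP and DsRed are detected in transgenic mouse T cells stimulated 18 h at 37 degrees C with antibody-coated beads after 60 min compound pretreatment.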
# PKM2 act – qHTS Assay for Activators of Human Muscle isoform 2 Pyruvate Kinase; AID 1631, 2009; Potency, µM (titrated, usually from 57.5 µM), for the others: at the top dose activation, most hits filed as activators; actives 0.34% (n = 260,000); purified PKM2, Kinase-Glo ATP luminescence, activation; response scale: 0% is enzyme alone, no compound; note: potency is the fitted concentration of half-maximal effect; % is set by controls: 0 for no effect and ±100 for the full control effect; nearly all actives have a fitted effect of over 55% in size
# Target sequence (P14618 whole entry, looked up, canonical isoform): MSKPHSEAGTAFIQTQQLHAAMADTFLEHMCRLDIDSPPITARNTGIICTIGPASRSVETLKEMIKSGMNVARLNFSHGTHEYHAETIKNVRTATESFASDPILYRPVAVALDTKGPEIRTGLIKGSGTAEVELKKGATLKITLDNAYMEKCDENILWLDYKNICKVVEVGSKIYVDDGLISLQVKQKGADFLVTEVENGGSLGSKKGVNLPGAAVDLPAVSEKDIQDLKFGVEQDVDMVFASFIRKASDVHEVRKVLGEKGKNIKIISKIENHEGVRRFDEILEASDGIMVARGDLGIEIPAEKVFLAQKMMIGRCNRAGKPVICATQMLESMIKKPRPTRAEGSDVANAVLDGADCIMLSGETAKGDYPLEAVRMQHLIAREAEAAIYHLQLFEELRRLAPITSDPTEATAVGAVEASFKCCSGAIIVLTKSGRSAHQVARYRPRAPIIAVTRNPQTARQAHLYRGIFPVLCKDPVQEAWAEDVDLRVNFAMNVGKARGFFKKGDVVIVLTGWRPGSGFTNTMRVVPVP
#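 ATP formation by purified human PK-M2, quantified via coupled luciferase luminescence after 1 h at room temperature with 0.1 mM ADP and 0.5 mM PEP final.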
# S-ASM inh – Inhibitors of Secretory Acid Sphingomyelinase (S-ASM): qHTS; placental ASM, HMU-PC fluorogenic substrate, 60 min; Potency, µM (titrated, usually from 57.5 µM), for the others: top-dose activity change, negative = inhibition, most hits filed as inhibitors; actives 0.006% (n = 340,000); note: potency is the fitted concentration of half-maximal effect
#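 Human placenta-derived ASM enzyme was preincubated with compound for 10 minutes at room temperature, then given fluorogenic substrate HMU-PC0 (9 uM final) for 60 minutes at 37 °C; a pH 10 stop preceded fluorescence reading at Ex 386/Em 447 nm.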
# The depositor's hits bear a star; i = inactive; u = inconclusive; x = no result shown. Sampled rows, rich in hits. Any-hit rate of the full collection: about 0.33%. Unless noted, calls come from the whole dose curve; as a rule, active = well fitted curve in the direction sought with a large enough effect; inconclusive = small, poorly fitted or top-dose-only effect, or another doubt; inactive = no such curve, though single readings can be large; an effect the other way counts as inactive or inconclusive.
SMILES,IL-2 act,PKM2 act,S-ASM inh
CCN(CC)c1ccc(/C=C2\CCC(/C=N/NC(=O)c3ccc(=O)n(C)c3)=C2N2CCOCC2)cc1,71*,-1%,-24%
Fc1ccccc1CCNc1c2c(nc3ncnn13)CCCC2,-5,-5%,1%
C=CCn1c(SCC(=O)N2CCOCC2)nc2scc(-c3ccco3)c2c1=O,1,14µM*,-3%
O=C(CSCCc1ccccn1)Nc1ccccn1,0,5%,-6%
CCCCn1c(=O)[nH]c(=O)c2c1nc(-c1ccc(-c3ccccc3Br)o1)n2CC,2,16µM*,79%
Cc1onc(-c2ccccc2)c1C(=O)OCC(=O)Nc1ccc(OC(F)(F)F)cc1,0,x,-11%
Cc1ccc(CSc2nc3ccsc3c(=O)n2Cc2ccccn2)cc1,-5,3%,-25%
CN1C(=S)SC(/[N+]([O-])=C\c2cccs2)C1(C)C (centres undefined),3,-5%,2%
CCOc1ccc(C(=O)N2CCN(c3cccc(C)c3C)CC2)cc1,0,14µM*,-3%
Cc1onc(-c2ccccc2)c1CNS(=O)(=O)c1cccc(Cl)c1,0,32µM*,-3%
COc1ccc(CC(=O)NNC(=O)c2cccs2)cc1OC,-4,-6%,0%
CS(=O)(=O)Nc1ccc(OCc2ccccc2)cc1,2,-6%,0%
CC1Cn2c(nc3sc4c(c3c2=O)CC(C)(C)OC4)N1CCO (centres undefined),1,x,6%
Cc1ccc(S(=O)(=O)/N=c2\sccn2C)cc1,-4,18µM*,1%
CC(C(=O)N1CCCC1)c1ccc([N+](=O)[O-])cc1 (centres undefined),-1,5%,0%
CCOc1ccccc1N1CCN(C(=O)c2ccc(S(=O)(=O)Nc3ccccc3)cc2)CC1,-1,x,0%
CNc1c([N+](=O)[O-])cnn1-c1ccc(Cl)cc1Cl,-2,11µM*,-2%
O=C(O)c1cccc(-n2cccc2/C=C2/NC(=O)N(Cc3ccccc3F)C2=O)c1,0,-12%,8%
CC1CCN(C(=O)C(C)Sc2nc(-c3ccccc3)cc(C(F)(F)F)n2)CC1 (centres undefined),-1,4%,-7%
CCn1c(/C=C/c2c(C)n(CC)c3ccccc23)nc2ccccc2c1=O,26,11%,4%
COc1cc(CNC(=O)Nc2nnc([C@@H]3C[C@H](O)[C@@H](CO)O3)s2)cc(OC)c1OC,0,x,x
O=C(Cn1cnc2cc([N+](=O)[O-])ccc2c1=O)Nc1ccc2c(c1)OCO2,-2,-1%,-3%
COc1ccc2nc(SCC(=O)Nc3cc(C)on3)c(C#N)cc2c1,0,x,35%
O=C(O)Cn1cc(/C=C/[N+](=O)[O-])c2ccccc21,1,9%,-2%
O=c1c2sccc2nc(SCc2cc(=O)n3cc(Br)ccc3n2)n1Cc1ccccn1,3,7.9µM*,5%
SMILES,IL-2 act,PKM2 act,S-ASM inh
COC(=O)c1cccc(NC(=O)CSc2ncn[nH]2)c1,1,-2%,5%
CNc1c([N+](=O)[O-])cnn1-c1ccccc1Cl,-1,u,-5%
O=C1C2C3C=CC(C4CC34)C2C(=O)N1c1cc(Cl)ccn1 (centres undefined),1,2%,5%
CCOc1ccc2c(c1)s/c(=N\S(=O)(=O)c1ccc(OC)cc1)n2C(F)F,-1,1.6µM*,-10%
Cc1cc(NS(=O)(=O)c2ccccc2)cc(Cl)c1O,0,16µM*,0%
O=C(c1ccc(NS(=O)(=O)c2ccccc2)cc1)N1CCN(Cc2ccc3c(c2)OCO3)CC1,14,13µM*,1%
Cc1cc(N2C(=O)C=CC2=O)c([N+](=O)[O-])cc1C,-3,5.6µM*,-2%
Cc1cccc(N2CCN(S(=O)(=O)c3c(C)nc4scc(C)n4c3=O)CC2C)c1 (centres undefined),-4,15%,22%
COc1ccc(C(=O)N/C(=C\c2cn(C)c3ccccc23)C(=O)N2CCN(C)CC2)cc1,-2,x,3%
CC(=O)Nc1ccc(SCC(=O)Nc2ccccc2-c2ccccc2)cc1,-3,-5%,6%
CCOc1ccc2c(c1)sc1nc(C(=O)OC)cc(=O)n12,0,x,2%
O=C1CCCN1CCCNc1ccc(S(=O)(=O)N2CCCCC2)cn1,-1,-13%,3%
COc1ccc(CNC(=O)C(C#N)c2nc3ccccc3nc2N2CCN(C)CC2)cc1 (centres undefined),0,u,-8%
Cc1cc(C(=O)NC2CCCCC2)on1,0,1%,2%
Cc1ccc(NC(=O)c2cc(N3C(=O)C=CC3=O)ccc2Cl)cc1C,-4,4µM*,-2%
Cc1[nH]c2ccccc2c1/C=C/c1cc[n+](C)cc1,192*,-1%,u
CCOc1ccc(NC(=O)/C(C#N)=C\c2ccc(N3CCCC3)c(C)c2)cc1,174*,x,0%
CCc1nc(Sc2nnnn2-c2ccccc2)c2c3c(sc2n1)CCCC3,0,10µM*,-4%
CCOC(=O)Cn1cc(C=O)c2ccccc21,-1,-7%,-2%
CNc1ccc(/C=C(\C#N)C(=O)Nc2ccccn2)cc1[N+](=O)[O-],87*,-7%,-16%
Cc1ccc(CN(C#N)c2nc(C)cc(C)n2)cc1,-2,-1%,-1%
CC(=O)NNS(=O)(=O)c1ccccc1[N+](=O)[O-],-1,-3%,9%
CC(C)N1CCc2c(sc(NC(=O)CN3C(=O)c4ccccc4C3=O)c2C(N)=O)C1,0,-1%,49%
COc1ccc(N2CCN(C(=O)c3cc(-c4cc(OC)ccc4OC)nc4ccccc34)CC2)cc1,-3,-1%,-10%
CCN(CC)C(=O)c1ccc(/C=C/c2c[nH]c3ccccc23)[n+](C)c1,79*,-11%,-26%
SMILES,IL-2 act,PKM2 act,S-ASM inh
CCC1=Nc2cc(C(=O)NCc3ccco3)ccc2Sc2ccc(Cl)cc21,-1,18%,-7%
O=C(NC(=S)Nc1ccccc1)c1ccc(Br)o1,0,-9%,2%
Cc1cc2[nH]c(=O)c(=O)[nH]c2cc1S(=O)(=O)Nc1ccccc1F,0,10µM*,4%
Cc1onc(-c2ccccc2)c1C(=O)N(Cc1ccccn1)Cc1ccccn1,0,2%,4%
CC1=C(C(=O)Nc2ccccc2)C(c2ccccc2[N+](=O)[O-])NC(=O)N1 (centres undefined),-2,7%,5%
O=S(=O)(Nc1ccncc1Cl)c1ccccc1,0,1%,0%
Cc1ccc2c(C)c(C(=O)NCCN3CCOC3=O)oc2c1C,-1,-4%,-2%
